According to PubChem BioAssay (NCATS):
Inconclusive results are not listed. A number with no mark means an inactive call. Active and inactive are the calls of the source. Calls come from the whole dose curve; as a rule, active = well fitted curve in the direction sought with a large enough effect; inconclusive = small, poorly fitted or top-dose-only effect, or another doubt; inactive = no such curve, though single readings can be large; an effect the other way counts as inactive or inconclusive.

Assay: High Content Imaging Cell-Based qHTS for Inhibitors of the mTORC1 Signaling Pathway in MEF (Tsc2-/-, p53-/-) Cells (AID 2666);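 note: percent of cells scored positive for phospho-rpS6 Ser235/236 immunostaining by imaging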
Details: series mostly up to 38.3 µM
Method in brief: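 Read-out: % positive cells per well, with thresholds from highest- and lowest-signal wells, based on phospho-rpS6 (Ser235/236) intensity normalized to Hoechst nuclear stain. Cells: Tsc2-/-, p53-/- MEFs carrying empty vector; compound 24 hrs, 37 degree Celsius.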

SMILES | outcome
CC(C)NCC(O)COc1cccc2ccccc12 (centres undefined) | inactive
COc1ccccc1N1CCN(CCCCNS(=O)(=O)c2cccc3c(N(C)C)cccc23)CC1 | inactive
O=C1NC(O)=NC1(c1ccccc1)c1ccccc1 | inactive
O=C(Nc1cccc(C(=O)Nc2ccc(S(=O)(=O)O)c3cc(S(=O)(=O)O)cc(S(=O)(=O)O)c23)c1)Nc1cccc(C(=O)Nc2ccc(S(=O)(=O)O)c3cc(S(=O)(=O)O)cc(S(=O)(=O)O)c23)c1 | inactive
COc1cccc(OC)c1OCCNCC1COc2ccccc2O1 (centres undefined) | inactive
CN=c1nc(-c2ccccc2)n(-c2ccccc2)s1 | inactive
CC(C)NC[C@H](O)COc1cccc2[nH]ccc12 | inactive
Cc1ccccc1CNc1ncnc2c1ncn2C1OC(CO)C(O)C1O (centres undefined) | inactive
NC(CCCP(=O)(O)O)C(=O)O (centres undefined) | inactive
O=c1[nH]c2cc(Cl)c(Cl)cc2[nH]c1=O | inactive
Fc1cccc(/C=N/N=C/c2cccc(F)c2)c1 | inactive
O=C(/C=C/c1ccc(O)cc1)c1ccc(O)cc1O | inactive
COc1ccc(/C=C/C(=O)Nc2ccccc2C(=O)O)cc1OC | inactive
CN1CCc2cc(NC(=O)Nc3cccnc3)ccc21 | inactive
CN(C)C(N)=NCCC[C@H](N)C(=O)O | inactive
O=C(O)CCCC[C@@H]1CCSS1 | inactive
O=C(O)/C=C/C(O)c1ccc(Cl)cc1 (centres undefined) | inactive

SMILES | outcome
CC(C)Cc1ccc([C@H](C)C(=O)O)cc1 | inactive
Ic1ccc(N2CCN(Cc3c[nH]c4ncccc34)CC2)cc1 | inactive
CCCCN1CCC(n2c(=O)[nH]c3ccccc32)CC1 | inactive
CC(C)(C)c1ccc(S(=O)(=O)/C=C/C#N)cc1 | inactive
Cc1cc(NC(=O)Nc2ccc3c(ccn3C)c2)sn1 | inactive
CCN1/C(=C/C(C)=O)Sc2ccc(OC)cc21 | inactive
CN1CCc2ccccc2Cc2[nH]c3ccccc3c2CC1 | inactive
COc1ccccc1CNCCCCCCNCCCCCCCCNCCCCCCNCc1ccccc1OC | inactive
COC1=C(OC)C(=O)c2ccccc2C1=O | inactive
O=C(/C=C/c1ccc(O)c(O)c1)OCCc1ccccc1 | inactive
CN1CCc2cc(O)c(O)cc2C(c2ccccc2)C1 (centres undefined) | inactive
c1cnc2c(c1)ccc1cccnc12 | inactive
Oc1cc(O)cc(/C=C/c2ccc(O)c(O)c2)c1 | inactive
O=C(O)[C@@H]1C[C@H](C(=O)O)N1 | inactive
CCCN(CC1CC1)c1nc(C)nc(Nc2c(Cl)cc(Cl)cc2Cl)c1Cl | inactive
COc1ccc(NC(=O)/C=C/c2ccc(Cl)cc2)cc1 | inactive

Assay: High Content Imaging Cell-Based qHTS for Inhibitors of the mTORC1 Signaling Pathway in MEF Cells (AID 2667);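 note: Tsc2-/- p53-/- MEFs stably re-expressing wild-type Tsc2 exposed 24 h; plate controls were DMSO wells for no effect and rapamycin control wells for full effect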
Details: series mostly up to 38.3 µM; activity change, negative = inhibition: at the top concentration
Method in brief: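 MEF (Tsc2-/-, p53-/-, WT Tsc2 re-expressed); cpd 24 h, 37 °C; PFA fix; Alexa-488 anti-p-rpS6 Ser235/236, PI, Hoechst; IN Cell imaging; Hoechst/Alexa-488 intensity ratio; % active cells, thresholds set from rapamycin and DMSO wells.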

SMILES | activity change, negative = inhibition [%]
CC(C)NCC(O)COc1cccc2ccccc12 (centres undefined) | -100
O=C1NC(O)=NC1(c1ccccc1)c1ccccc1 | -100
O=C(Nc1cccc(C(=O)Nc2ccc(S(=O)(=O)O)c3cc(S(=O)(=O)O)cc(S(=O)(=O)O)c23)c1)Nc1cccc(C(=O)Nc2ccc(S(=O)(=O)O)c3cc(S(=O)(=O)O)cc(S(=O)(=O)O)c23)c1 | -100
COc1cccc(OC)c1OCCNCC1COc2ccccc2O1 (centres undefined) | -100
CN=c1nc(-c2ccccc2)n(-c2ccccc2)s1 | -100
CC(C)NC[C@H](O)COc1cccc2[nH]ccc12 | -100
Cc1ccccc1CNc1ncnc2c1ncn2C1OC(CO)C(O)C1O (centres undefined) | -100
NC(CCCP(=O)(O)O)C(=O)O (centres undefined) | -100
O=c1[nH]c2cc(Cl)c(Cl)cc2[nH]c1=O | -100
Fc1cccc(/C=N/N=C/c2cccc(F)c2)c1 | -100
O=C(/C=C/c1ccc(O)cc1)c1ccc(O)cc1O | -100
